What all share (assay): NCI-60 one-dose screen, 48 h (100 = growth as untreated, 0 = no growth, -100 = all killed)
Details in all cases: 10 µM unless noted

The subject of assay [1] is NCI-H23 lung.
The subject of assay [2] is NCI-H226 lung.
The subject of assay [3] is NCI-H322M lung.
For assay [4], the system named is HOP-62 NSCLC.
Assay [5] concerns NCI-H460 lung.
Assay [6] relates to HOP-92 NSCLC.
The test system of assay [7] is NCI-H522 lung.
The subject of assay [8] is A549/ATCC NSCLC.
Assay [9] concerns 786-0 renal.

Each structure is given as a SMILES string. About 83,000 compounds went through this panel and 20% of them were active in at least one assay; those are over-represented in the sample as a whole.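 48-hour exposure, single concentration, 96-well plates; percent growth endpoint where 0 means no net growth. Active: below 10.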 A number with no mark means an inactive call. Calls of active or inactive are those of the source.

This note sets out measurements from PubChem BioAssay (NCI).

As to `O=C(O)/C(=C\c1ccc(Cl)cc1)c1ccc(Cl)cc1`, the growth was 90.8% in assay [1]; 99.1% in [2]; 92.2% in assay [3]; 104% in assay [4]; 97.5% in assay [5]; 67.7% in [6]. Further, the growth was 81.9% in [7], 88.5% in assay [8] and 90.3% in assay [9].

Consider `COc1cccc([C@H]2c3[nH]c4ccccc4c3C[C@H]3C(=O)N(CCCCCCC(=O)NO)CC(=O)N23)c1`, for which the growth is 66.8% in assay [1]; 88.7% in assay [2]; 80.2% in assay [3]; 68.6% in [4]; 72.9% in assay [5]; -1.94% (active) in [6]. Also, the values for the growth in assay [7], in [8] and in assay [9] were 25.6%, 94.9% and 87.8%, respectively.

For the compound `Fc1ccc(-c2nn(-c3ccccc3)cc2-c2nc3ccccc3o2)cc1`, the growth is 65.8% in assay [1]; 84.4% in assay [2]; 107% in [3]; 48.7% in assay [4]; 37.5% in assay [5]; 91.2% in assay [6]. The results for the growth in assay [7], in assay [8] and in assay [9] were 82.3%, 55.3% and 88.3%, respectively.

As for `COc1cc2c(c(OC)c1OC)-c1ccc(OC)c(=O)cc1[C@@H](NC(=O)CCl)CC2`, the growth in assay [1] was 5.73% (active); in assay [2] it was 12.5%; in assay [3] it was 52.1%; in assay [4], 40.4%; in assay [5], -5.39% (active); in assay [6], 10%. The results for the growth in [7], in assay [8] and in [9] were -27.4% (active), 13% and 14.6%, respectively.

Take `COC(=O)c1c2c(c[n+]([O-])c1C)C(=O)C(NCc1ccccc1)=CC2=O`: the growth was -34.1% (active) in assay [1]; -9.27% (active) in assay [2]; -8.65% (active) in assay [3]; 4.14% (active) in [4]; -30.3% (active) in [5]; -29.7% (active) in assay [6]. The growth was -30.5% (active) in assay [7], -19.8% (active) in [8] and 10.5% in [9].

Turning to `O=C1c2cccc(NCCN=Cc3cc(O)ccc3O)c2C(=O)c2c(NCCN=Cc3cc(O)ccc3O)cccc21`, the growth was -26.1% (active) in [1]; 6.91% (active) in assay [2]; -11.3% (active) in assay [3]; -9.1% (active) in assay [4]; -70.8% (active) in assay [5]; -25.5% (active) in [6]. Besides, the results for the growth in assay [7], in [8] and in assay [9] were -65% (active), -55.6% (active) and 0.261% (active), respectively.

Regarding `CC(=O)Cc1nsc(NC(=O)c2cc(-c3cc(Cl)cc(Cl)c3)oc2C)n1`, the growth is 101% in assay [1]; 96.3% in assay [2]; 100% in [3]; 95.9% in [4]; 103% in [5]; 105% in assay [6]. Besides, the growth was 86.6% in assay [7], 94.3% in [8] and 98% in [9].

With `N#C/C(=C\c1ccc2ccccc2c1)c1cc2ccccc2[nH]1`, the growth in [1] was 48.8%; in assay [2], 67.9%; in assay [3] it was 63.3%; in assay [4], 40.4%; in [5], 13.3%; in [6], 41.5%. Also, the growth in [7] is 1.83% (active); in assay [8], 51.1%; in [9], 41.1%.

On to `CC1=C(C(=O)OC(C)C)C(c2ccc3c(c2)OCO3)NC(=S)N1` (stereo unspecified), for which the growth in assay [1] is 99.2%; in [2], 84.1%; in [3], 108%; in assay [4] it was 119%; in [5], 110%; in assay [6], 96.6%. Moreover, the growth was 86.4% in [7], 104% in assay [8] and 104% in assay [9].

On to `O=CC1(C2(C=O)c3ccccc3-c3ccccc32)c2ccccc2-c2ccccc21`, for which the growth is -28.8% (active) in [1]; -47.2% (active) in assay [2]; -20.9% (active) in assay [3]; -76.3% (active) in assay [4]; -46.9% (active) in [5]; -74.8% (active) in assay [6]. For the same compound, the growth in [7] was -84.5% (active); in assay [8] it was -50.5% (active); in [9] it was -84.4% (active).

Turning to `Nc1c(C(=O)Nc2ccccc2Cl)sc2nc3c(cc12)C(O)CCC3` (stereo unspecified), the growth in assay [1] was 44.2%; in assay [2], 52.8%; in assay [3], 60.2%; in [4], 41.8%; in [5], 24.5%; in assay [6] it was 46.4%. Moreover, the growth in assay [7] is -33.7% (active); in assay [8] it was 25.4%; in assay [9], 48.1%.

Turning to `COc1cc(CNS(=O)(=O)c2ccc(C)cc2)ccc1OCc1cn(-c2ccc(F)cc2)nn1`, the growth is 79.6% in [1]; 71.4% in assay [2]; 102% in [3]; 102% in [4]; 103% in [5]; 86.4% in [6]. Moreover, the growth in assay [7] was 75.8%; in [8] it was 93.8%; in assay [9] it was 97.2%.

Take `CCOc1ccc(NC(=O)CSc2oc(-c3ccccc3)nc2S(=O)(=O)c2ccc(F)cc2)cc1`: the growth is 65.8% in assay [1]; 80.2% in [2]; 75.5% in assay [3]; 58.2% in [4]; 53.9% in assay [5]; 31.1% in [6]. The figures for the growth in assay [7], in [8] and in [9] were 67.8%, 46% and 45.5%, respectively.

Turning to `C=C(C)[C@@H]1CC[C@]2(C(=O)OC)CC[C@]3(C)[C@H](CC[C@@H]4[C@@]5(C)C/C(=C/NC(N)=S)C(=O)C(C)(C)[C@@H]5CC[C@]43C)[C@@H]12`, the growth was 80.4% in assay [1]; 86.3% in assay [2]; 101% in assay [3]; 97.5% in assay [4]; 88.9% in [5]; 90.4% in assay [6]. For the same compound, the growth is 88.2% in [7], 76.5% in [8] and 108% in [9].
